Sampled rows, rich in hits. Any-hit rate of the full collection: about 19%.
HT1080 IDH1KD tx = qHTS for induction of synthetic lethality in tumor cells producing 2HG: qHTS for the HT-1080-IDH1KD cell line. HT-1080 IDH1 knockdown viability, ATP luminescence, 48 h. Potency, µM (highest dose often 46.1 µM), actives largely listed as cytotoxic. 2% of 360,000 active
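% activity derives from luminescence (CellTiter-Glo), normalised to DMSO and no-cell wells. HT-1080-IDH1KD cells, 750/well, had 48 h compound exposure at 37 °C.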
IL1B secr inh = qHTS for Inhibitors of Inflammasome Signaling: IL-1-beta AlphaLISA Primary Screen; THP-1 LPS/ATP IL-1B secretion, AlphaLISA, 16 h; active compounds read low; activity change, % at 57.5 µM; 4.7% of 360,000 active; AID 743279, 2014; in the data active = activity change below about -50%; inconclusive = mostly about -30% to -49%
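Secreted IL-1B measured by AlphaLISA bead assay after 16 h compound exposure of THP-1 cells; compounds (final up to 57.5 uM) added 1 h before LPS (250 ng/mL) and ATP (1.25 mM) stimulation; lower signal means less secretion.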
DT40 TDP1 CPT = qHTS for Inhibitors of human tyrosyl-DNA phosphodiesterase 1 (TDP1): qHTS in cells in presence of CPT; Potency, µM (top dose mostly 46.2 µM), most hits filed as inhibitors; chicken DT40 Tdp1-/-;hTDP1 cells + 20 nM CPT, ATP luminescence, 48 h; 12% of 420,000 active; note: nearly all actives have a fitted effect of over 55% in size
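Chicken DT40 Tdp1-/- cells stably complemented with human TDP1 were seeded at 400 cells/well in medium containing 20 nM camptothecin, exposed to pin-transferred compounds, and grown at 37 °C for at least 48 hr. Viability was read as ATP luminescence.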
DT40 TDP1 no CPT = qHTS for Inhibitors of human tyrosyl-DNA phosphodiesterase 1 (TDP1): qHTS in cells in absence of CPT | 15% of 420,000 active | Potency, µM (series often up to 46.2 µM), hits mostly inhibitors | DT40 Tdp1-/- hTDP1 cells, no CPT, ATP luminescence, 48 h | AID 686978, 2013; note: nearly all actives have a fitted effect of over 55% in size
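Growth of hTDP1-complemented DT40 Tdp1-knockout cells is measured by ATP luminescence after at least 48 hr compound exposure at 37 °C, with DMSO substituting for the 20 nM CPT used in the parallel screen.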
uPA generation = qHTS for Inhibitors of Cell Surface uPA Generation. Potency, µM (titrated, usually from 38.3 µM), hits mostly inhibitors. cell surface uPA generation assay, qHTS. 0.31% of 330,000 active. AID 540303, 2011; active = well fitted inhibition curve with a large enough effect; inconclusive = small, poorly fitted or top-dose-only effect; inactive = no such curve, though single readings can be large or run the other way; tested in mouse RAW 264.7 cells; note: nearly all actives have a fitted effect of over 55% in size
HT1080-NT tox = qHTS for induction of synthetic lethality in tumor cells producing 2HG: qHTS for the HT-1080-NT fibrosarcoma cell line. HT-1080-NT fibrosarcoma viability, CellTiter-Glo ATP luminescence, 48 h. Potency, µM (series often up to 46.1 µM), most hits filed as cytotoxic. 1.6% of 360,000 active. AID 686970, 2013;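 note: NT is the 2HG producing partner of a matched IDH1 knockdown line; nearly all actives have a fitted effect of over 55% in size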
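Read-out is CellTiter-Glo luminescence after 10 minutes at room temperature, following 48 hours' compound treatment of HT-1080-NT cells (750 cells/well, RPMI, 5% FBS, 37 degrees C).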
Hits are given with their value; - = inactive; ? = inconclusive; . = no result given; [ ] = remark or other dose. Unless noted, calls come from the whole dose curve; as a rule, active = well fitted curve in the direction sought with a large enough effect; inconclusive = small, poorly fitted or top-dose-only effect, or another doubt; inactive = no such curve, though single readings can be large; an effect the other way counts as inactive or inconclusive.

SMILES	HT1080 IDH1KD tx	IL1B secr inh	DT40 TDP1 CPT	DT40 TDP1 no CPT	uPA generation	HT1080-NT tox
Cc1cccc(C)c1NC(=O)C(C1CC1)n1c(-c2ccc(C(F)(F)F)cc2)nc2ccccc21 (stereo not drawn)	-	-	?	18µM	.	-
COc1ccc(-c2sc3ccccc3c2-c2ccc(OC)cc2F)cc1	-	-	-	?	.	-
CC(C)(C)OC(=O)N1CCC[C@H]1C(=O)Nc1ccc(S(=O)(=O)C(F)F)cc1	-	-	13µM	?	-	-
COc1ccc(C(=O)NCC(c2ccc3c(c2)OCO3)N2CCN(c3ccccc3F)CC2)cc1 (stereo not drawn)	.	.	7.3µM	5.2µM	.	.
COc1ccc(NS(=O)(=O)c2cccs2)cc1S(=O)(=O)N1CCOCC1	-	-	-	-	-	-
O=C(CCn1cccn1)Nc1ccc2c(c1)OCCO2	-	-	-	-	-	-
CSc1ccc2c(c1)C(N1CCN(C)CC1)Cc1ccc(F)cc1S2 (stereo not drawn)	?	-56	?	16µM	-	?
O=C(NCc1ccccc1Cl)c1cc(C(=O)C2CC2)c[nH]1	-	-	?	-	-	-
COc1cccc(Nc2nc(CN)cs2)n1	-	-	-	?	.	-
C/C(N)=C(/C#N)C(=O)COC(=O)c1cc2c(s1)CCC(C)C2 (stereo not drawn)	-	-	-	-	-	-
CC1(C)C(O)CC[C@]2(C)C1CC[C@@]1(C)C2C(=O)C=C2[C@@H]3C[C@@](C)(C(=O)O)CC[C@@]3(C)CCC21C (stereo partly drawn)	.	.	-	-	.	.
COc1cc(OC)cc(C(=O)NC(=S)Nc2nc(-c3cc4ccccc4o3)cs2)c1	-	-	-	-	-	-
FC(F)(F)c1ccccc1-c1ccc2nncn2c1	-	-	-	-	.	?
CCOC(=O)Cn1ncc2c3ccccc3n(CC(=O)OCC)c2c1=O	-	-	-	-	-	-
COc1cccc(C(=O)N2c3nc(-c4ccco4)nn3C3(CCCCC3)[C@@H]3CCCC[C@@H]32)c1	.	.	?	16µM	.	.
COc1cccc(C(C)(O)c2nc(-c3cnn(C)c3)cs2)c1 (stereo not drawn)	-	-	?	?	.	-
CSc1ccccc1C(=O)C1CCCN(C(=O)c2cccc(Cn3cccn3)c2)C1 (stereo not drawn)	-	-	?	?	.	-
O=C(NCC1CCCCC1)C1(CC2CC(c3ccc(Cl)cc3)=NO2)CCNCC1 (stereo not drawn)	-	?	23µM	18µM	?	?
CCC(Cn1nnc2ccccc2c1=O)NC(=O)Nc1cccc(Cl)c1 (stereo not drawn)	.	.	-	?	.	.
CN(C)CCN(Cc1ccccc1)S(=O)(=O)c1ccc2[nH]c(=O)ccc2c1	.	.	-	-	.	.
CCCn1c(N)c(N(CCOC)C(=O)CSc2c(Cl)cccc2Cl)c(=O)[nH]c1=O	-	-	-	-	-	-
Cc1nnc(SC(C)C#N)n1-c1ccccc1 (stereo not drawn)	-	-	-	-	-	-
N#CC(CC(=O)OCc1ccccc1)NC(=O)OCc1ccccc1 (stereo not drawn)	-	-	?	-	.	-
Cc1ncc(CO)c2c1Oc1nc(-c3ccc(F)cc3)nc(SCC(=O)N3CCCCC3)c1C2	.	.	16µM	9.2µM	.	.
O=C(Nc1ccc(Cl)cc1)Nc1ccc2c(c1)N1CCN=C1S2	33µM	-66	23µM	21µM	-	21µM
SMILES	HT1080 IDH1KD tx	IL1B secr inh	DT40 TDP1 CPT	DT40 TDP1 no CPT	uPA generation	HT1080-NT tox
O=C(Nc1ccc(Cl)c(Cl)c1)Nc1cc(S(=O)(=O)N2CCOCC2)ccc1N1CCCC1	?	-60	?	18µM	-	-
Cc1ccc(CN(C)C(=O)c2cccc(S(=O)(=O)N3CCc4ccccc43)c2)cc1	?	-	?	21µM	-	?
O=C(NCC(c1cccnc1)N1CCc2ccccc2C1)C(=O)Nc1ccc(Cl)cc1 (stereo not drawn)	.	.	12µM	8.2µM	.	.
COc1cc(C)ccc1OCC(=O)Nc1ccccc1N1CCOCC1	-	-	-	?	-	-
CCN(CCn1cccn1)C(=O)c1cc(COc2cc(C)ccc2C)on1	-	-	18µM	?	-	-
NC(COCc1ccccc1)c1csc(NC(=O)Nc2cccc(Cl)c2)n1 (stereo not drawn)	?	-56	23µM	?	.	?
CCOC(=O)c1nc(NCc2cccc(OC)c2)c2ccccc2n1	-	-	?	16.4µM	-	-
NC(=O)[C@H]1CC2(CC(c3cccc(NC(=O)COc4ccc(Cl)cc4)c3)=NO2)CN1C(=O)c1ccccc1C(=O)c1ccccc1 (stereo partly drawn)	-	?	20.6µM	18.4µM	?	-
CC(C)NC(=O)C1(C)CN(S(C)(=O)=O)CC(=O)N1CCCN1CCOCC1 (stereo not drawn)	?	-	-	-	.	-
COc1ccc(C(OCC(O)CN2CCC(O)CC2)c2ccc(OC)cc2)cc1 (stereo not drawn)	-	-	-	-	-	-
Cc1ccc(C(=O)N2CCN=C2SCc2ccc([N+](=O)[O-])cc2)cc1	-	?	?	15µM	-	-
Cc1ccc(C)c(NC(=O)CN(C)S(=O)(=O)c2ccccc2)c1	-	-	-	-	.	-
O=C(Cc1ccccc1)N1CCN(c2ccc([N+](=O)[O-])cc2)CC1	-	-	?	?	-	-
CNc1ccc(Br)cc(C(=O)/C=C/c2cccc(Cl)c2Cl)c1=O	-	-55.6	18.4µM	16.4µM	?	-
COc1ccc(Nc2nc3[nH]c(=O)cc(O)c3s2)cc1	-	-	12µM	18µM	-	-
CC(C)Nc1cc(N2CCCC2)ccc1[N+](=O)[O-]	-	-	?	-	-	-
COc1ccc(NC(=O)c2ccc3c(=O)n4c(nc3c2)CCCCC4)cc1	-	-	?	?	-	-
CC1=C(C(=O)OC2CCCCC2)C(c2ccc(F)cc2)NC(=O)N1 (stereo not drawn)	-	-53.4	-	?	-	-
O=C(c1ccco1)N1CCC2(CCN(Cc3nccs3)CC2)CC1	.	.	-	-	.	.
